Laboratory results from PubChem BioAssay (Tox21).
Several values for one entry are separate records, joined by “and”; a condition that tells them apart may be missing. Equal entries are not always repeated. Inconclusive results are not listed. Entries that show only a call come without a potency. Some compounds were tested as several samples or in several runs, with calls that do not always agree. Activity calls are given as the source filed them. Unless noted, calls come from the whole dose curve.

Assays:
[1] = Nuclear factor erythroid 2-related factor 2/antioxidant responsive element (Nrf2/ARE) small molecule agonists: qHTS cell viability counter screen in human keratinocytes (AID 1919968; active = well fitted curve in the direction sought with a large enough effect in the repeat runs; an effect the other way counts as inactive or inconclusive; note: nearly all actives have a fitted effect of over 55% in size; note: potency is the fitted concentration of half-maximal effect)
Procedure, shortened: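 After a 5 h attachment period, ARE-reporter keratinocytes were dosed with compounds in DMSO and then cultured 23 h at 37 C. Cell viability came from CellTiter-Fluor signal read after a further 1 h.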

[2] = Nuclear factor erythroid 2-related factor 2/antioxidant responsive element (Nrf2/ARE) small molecule agonists: luciferase reporter gene qHTS assay in human keratinocytes (AID 1919969); note: nearly all actives have a fitted effect of over 35% in size; note: potency is the fitted concentration of half-maximal effect
[3] = molecular target: Gonadotropin-releasing hormone receptor (Homo sapiens) (UniProt P30968); assay: Human gonadotropin-releasing hormone receptor (GnRHR) small molecule agonists, calcium flux assay in GnRHR-HEK293 cells (AID 1920063); note: nearly all actives have a fitted effect of over 35% in size
Procedure, shortened: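 We seeded human GnRHR-expressing HEK293 cells for 18 hours, loaded them with calcium dye for an hour at 37 C, added test compounds, and recorded fluorescence intensity kinetically for three minutes.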

[4] = molecular target: KiSS-1 receptor (Homo sapiens) (UniProt Q969F8); assay: Human kisspeptin (KISS1R) small molecule agonists, calcium flux assay in KISS1R-HEK293 cells (AID 1920064; active = well fitted curve in the direction sought with a large enough effect in the repeat runs; an effect the other way counts as inactive or inconclusive)
Procedure, shortened: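 Kinetic calcium assay, 1 s sampling over 3 min at Ex/Em 480/540, in HEK293 cells engineered with human KISS1R; compounds delivered in DMSO after 1 h dye loading.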

[5] = G protein-coupled receptor (GPCR) small molecule agonists, calcium flux assay: HEK293 wild type cell line counter screen (AID 1920065)
Procedure, shortened: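 Calcium-sensitive dye, loaded 1 h at 37 C into cells cultured 18 h, reports compound-evoked calcium release as fluorescence (Ex/Em 480/540), measured over 3 min. Agonist mode; 15-point titrations, triplicate.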

[6] = p53 small molecule agonists, cell-based qHTS assay with human liver microsomes (AID 1963577)
Procedure, shortened: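 p53RE-bla cells, 4,000/well, compound added after 5 h, with human liver microsomes 0.5 mg/mL and NADPH 0.5 mg/mL final; 16 h at 37 C, then LiveBLAzer 2 h RT, fluorescence.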

[7] = p53 small molecule agonists, cell-based qHTS assay with rat liver microsomes (AID 1963578)
Procedure, shortened: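 p53RE-bla cells, 4,000/well, pre-incubated 5 h, then given compounds plus rat liver microsomes (0.5 mg/mL final) and NADPH (0.5 mg/mL final). Incubation 16 h at 37 C; beta-lactamase reporter read by LiveBLAzer fluorescence after 2 h at room temperature.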

[8] = p53 small molecule agonists, cell-based qHTS assay with human liver microsomes: qHTS cell viability counter screen (AID 1963579); note: nearly all actives have a fitted effect of over 45% in size; note: potency is the fitted concentration of half-maximal effect
Procedure, shortened: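 p53RE-bla cells, 4,000/well, dosed 5 hours after plating, with human liver microsomes (0.5 mg/mL final) plus NADPH (0.5 mg/mL final), 16 hours at 37 C. Viability read as CellTiter-Glo luminescence after 30 min at room temperature.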

[9] = p53 small molecule agonists, cell-based qHTS assay with rat liver microsomes: qHTS cell viability counter screen (AID 1963580); note: nearly all actives have a fitted effect of over 45% in size; note: potency is the fitted concentration of half-maximal effect
Procedure, shortened: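 Viability is assessed in parallel with the p53 reporter read: HCT-116 p53RE-bla cells receive compounds plus rat microsomes and NADPH (0.5 mg/mL final apiece), incubate 16 h at 37 C, and then CellTiter-Glo luminescence is recorded.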

[10] = p53 small molecule agonists, cell-based qHTS assay (AID 1963582; active = well fitted activation curve with a large enough effect in the signal ratio in the repeat runs, not every such curve was filed as active; the % refers to the signal ratio)
Procedure, shortened: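 In this cell-based concentration-response screen, a p53 response element drives beta-lactamase; cells received DMSO-borne compounds after 5 h culture and were incubated a further 16 h before FRET substrate development.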

[11] = molecular target: 5-hydroxytryptamine receptor 2A (Homo sapiens) (UniProt P28223); assay: 5-hydroxytryptamine receptor 2A (HTR2A) small molecule antagonists, cell-based qHTS assay (AID 1963586); note: nearly all actives have a fitted effect of over 45% in size; note: potency is the fitted concentration of half-maximal effect
Procedure, shortened: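 Antagonist-mode intracellular calcium assay: DOI (4 nM) added after 5 min compound pre-incubation at room temperature to dye-loaded HTR2A-CHO cells. Fluorescence followed for 3 min, sampled every second.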

[12] = molecular target: 5-hydroxytryptamine receptor 2A (Homo sapiens) (UniProt P28223); assay: 5-hydroxytryptamine receptor 2A (HTR2A) small molecule agonists, cell-based qHTS assay (AID 1963587); note: nearly all actives have a fitted effect of over 30% in size; note: potency is the fitted concentration of half-maximal effect
Procedure, shortened: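 CHO cells stably expressing human HTR2A, plated 18 h, loaded with calcium dye 1 h at 37 C. Agonist mode: compounds added and intracellular calcium fluorescence recorded kinetically for 2 min at 1 sec intervals.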

[13] = molecular target: Muscarinic acetylcholine receptor M1 (Homo sapiens) (UniProt P11229); assay: Cholinergic receptor muscarinic 1 (CHRM1) small molecule antagonists, cell-based qHTS assay (AID 1963588); note: nearly all actives have a fitted effect of over 40% in size; note: potency is the fitted concentration of half-maximal effect
Procedure, shortened: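 CHRM1-CHO calcium-flux assay, antagonist mode. Cells were seeded 18 h, dye-loaded 1 h at 37 C and given compound for 5 min at RT, then acetylcholine was added at 50nM. FDSS fluorescence was read 3 min; 15 concentrations, three runs.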

[14] = molecular target: Muscarinic acetylcholine receptor M1 (Homo sapiens) (UniProt P11229); assay: Cholinergic receptor muscarinic 1 (CHRM1) small molecule agonists, cell-based qHTS assay (AID 1963589); note: nearly all actives have a fitted effect of over 35% in size
Procedure, shortened: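 Measures agonist-induced intracellular calcium rise. Stable human CHRM1 CHO line, 1 h dye load at 37 C, compounds from DMSO, kinetic fluorescence read.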

[15] = cAMP Responsive Elements (CRE) small molecule agonists, cell-based qHTS assay (AID 1963590)
Procedure, shortened: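 A CRE-responsive beta-lactamase reporter in HEK 293T cells was used. Treatment ran 3 h at 37 C; detection used LiveBLAzer B/G FRET substrate for 2 h at room temperature.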

[16] = cAMP Responsive Elements (CRE) small molecule antagonists, cell-based qHTS assay (AID 1963591; active = well fitted inhibition curve with a large enough effect in the signal ratio in the repeat runs, not every such curve was filed as active; the % refers to the signal ratio)
Procedure, shortened: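 HEK293T cells carrying a CRE-driven beta-lactamase reporter receive compound and NKH477 (0.25 uM final) for 3 h. Fluorescence from LiveBLAzer B/G FRET substrate is read after 2 h at room temperature.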

[17] = molecular target: Beta-2 adrenergic receptor (Homo sapiens) (UniProt P07550); assay: Adrenergic beta2 receptor (ADRB2) small molecule antagonists, cell-based qHTS assay (AID 1963592); note: nearly all actives have a fitted effect of over 50% in size; note: potency is the fitted concentration of half-maximal effect
Procedure, shortened: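 Cells (CHO, stable ADRB2 overexpression) incubated 18-20hr at 37C; compounds added from DMSO; agonist mix (1nM isoproterenol, 100uM IBMX, 25uM Ro-20-1724) added; 0.5hr RT; d2-cAMP and anti-cAMP-cryptate added; 1hr RT; 665/615 nm read.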

[18] = molecular target: D(2) dopamine receptor (Homo sapiens) (UniProt P14416); assay: Dopamine D2 receptor (DRD2) small molecule antagonists, cell-based qHTS assay (AID 1963595; active = well fitted inhibition curve with a large enough effect in the signal ratio in the repeat runs, with a control signal flat; the % refers to the signal ratio)
Procedure, shortened: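 Stable D2 receptor HEK293 line, 24 h after seeding. Compound preincubated 10 min, then quinpirole (12 nM) with forskolin analogue NKH477 (200 nM), 30 min, room temperature. Detection by time-resolved FRET of cAMP.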

[19] = p53 small molecule agonists, cell-based qHTS assay: qHTS cell viability counter screen (AID 1963581); note: nearly all actives have a fitted effect of over 45% in size
Procedure, shortened: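 Following 5 h attachment, HCT-116 p53RE-bla cells took up compound for 16 h at 37 C; the reporter was read with B/G FRET substrate (2 h RT), and viability then via CellTiter-Glo ATP luminescence.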

[20] = molecular target: D(2) dopamine receptor (Homo sapiens) (UniProt P14416); assay: Dopamine D2 receptor (DRD2) small molecule agonists, cell-based qHTS assay (AID 1963594); note: nearly all actives have a fitted effect of over 35% in size
Procedure, shortened: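 HEK293 cells stably expressing human DRD2, pre-treated with PDE inhibitor Ro20-1724 (0.1 mM final) and compound 10 min at room temperature, then stimulated with NKH477 (200nM […]) for 30 min. cAMP read by HTRF (665/620 nm).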

Sequence of D(2) dopamine receptor (Homo sapiens) (P14416 whole entry, looked up): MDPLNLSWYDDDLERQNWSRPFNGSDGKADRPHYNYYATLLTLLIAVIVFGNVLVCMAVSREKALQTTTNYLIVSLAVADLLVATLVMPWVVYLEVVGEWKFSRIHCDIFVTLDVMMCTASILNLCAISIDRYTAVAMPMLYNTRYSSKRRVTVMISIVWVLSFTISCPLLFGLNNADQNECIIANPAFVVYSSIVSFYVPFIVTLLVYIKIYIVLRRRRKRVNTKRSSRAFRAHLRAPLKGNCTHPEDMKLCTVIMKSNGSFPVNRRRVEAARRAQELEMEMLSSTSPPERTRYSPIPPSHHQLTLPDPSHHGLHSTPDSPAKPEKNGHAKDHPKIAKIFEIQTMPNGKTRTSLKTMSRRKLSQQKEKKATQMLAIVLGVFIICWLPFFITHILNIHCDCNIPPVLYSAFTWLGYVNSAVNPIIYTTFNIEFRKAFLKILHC
Sequence of KiSS-1 receptor (Homo sapiens) (Q969F8 whole entry, looked up): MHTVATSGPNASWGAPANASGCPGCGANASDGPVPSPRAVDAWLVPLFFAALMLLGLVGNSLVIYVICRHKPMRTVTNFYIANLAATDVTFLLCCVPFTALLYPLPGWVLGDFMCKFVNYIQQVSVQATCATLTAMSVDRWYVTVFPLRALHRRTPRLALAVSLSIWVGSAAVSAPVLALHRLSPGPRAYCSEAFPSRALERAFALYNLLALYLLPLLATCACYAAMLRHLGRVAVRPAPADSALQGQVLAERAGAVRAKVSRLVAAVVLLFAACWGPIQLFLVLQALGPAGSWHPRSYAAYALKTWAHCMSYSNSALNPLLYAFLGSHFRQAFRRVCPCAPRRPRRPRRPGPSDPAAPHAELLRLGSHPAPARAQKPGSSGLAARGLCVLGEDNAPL
Sequence of Gonadotropin-releasing hormone receptor (Homo sapiens) (P30968 whole entry, looked up): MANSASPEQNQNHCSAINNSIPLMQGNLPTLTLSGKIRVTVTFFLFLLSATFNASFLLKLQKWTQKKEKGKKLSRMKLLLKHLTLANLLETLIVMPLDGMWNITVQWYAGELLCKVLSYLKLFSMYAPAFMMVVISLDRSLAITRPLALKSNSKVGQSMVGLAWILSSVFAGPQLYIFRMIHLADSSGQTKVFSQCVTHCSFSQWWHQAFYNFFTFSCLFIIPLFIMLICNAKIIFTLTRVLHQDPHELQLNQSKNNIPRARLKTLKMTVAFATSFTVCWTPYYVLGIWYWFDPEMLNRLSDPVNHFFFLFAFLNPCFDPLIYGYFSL
Sequence of Beta-2 adrenergic receptor (Homo sapiens) (P07550 whole entry, looked up): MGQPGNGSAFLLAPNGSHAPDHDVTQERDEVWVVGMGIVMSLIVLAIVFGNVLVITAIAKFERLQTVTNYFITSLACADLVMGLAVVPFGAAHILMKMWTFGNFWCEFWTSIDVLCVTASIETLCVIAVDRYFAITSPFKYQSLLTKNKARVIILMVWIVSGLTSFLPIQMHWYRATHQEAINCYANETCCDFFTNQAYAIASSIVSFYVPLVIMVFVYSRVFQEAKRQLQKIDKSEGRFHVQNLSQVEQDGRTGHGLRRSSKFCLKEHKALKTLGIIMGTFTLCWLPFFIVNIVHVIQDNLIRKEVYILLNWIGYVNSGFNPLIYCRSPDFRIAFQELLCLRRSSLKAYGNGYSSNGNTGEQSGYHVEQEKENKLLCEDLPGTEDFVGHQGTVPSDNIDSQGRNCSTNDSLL
Sequence of 5-hydroxytryptamine receptor 2A (Homo sapiens) (P28223 whole entry, looked up): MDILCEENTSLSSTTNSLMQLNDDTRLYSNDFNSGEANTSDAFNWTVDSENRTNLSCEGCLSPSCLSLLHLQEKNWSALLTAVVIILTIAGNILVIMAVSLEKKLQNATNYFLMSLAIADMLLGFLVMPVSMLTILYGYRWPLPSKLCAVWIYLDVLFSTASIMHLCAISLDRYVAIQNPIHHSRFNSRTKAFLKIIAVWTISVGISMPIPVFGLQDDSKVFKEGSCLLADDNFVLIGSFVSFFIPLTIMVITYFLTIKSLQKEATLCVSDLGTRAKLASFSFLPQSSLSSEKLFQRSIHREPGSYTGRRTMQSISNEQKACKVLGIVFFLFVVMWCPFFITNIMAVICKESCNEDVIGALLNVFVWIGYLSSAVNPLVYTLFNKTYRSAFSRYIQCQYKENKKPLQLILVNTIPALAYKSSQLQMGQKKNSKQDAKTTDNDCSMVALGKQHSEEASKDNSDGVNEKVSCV
Sequence of Muscarinic acetylcholine receptor M1 (Homo sapiens) (P11229 whole entry, looked up): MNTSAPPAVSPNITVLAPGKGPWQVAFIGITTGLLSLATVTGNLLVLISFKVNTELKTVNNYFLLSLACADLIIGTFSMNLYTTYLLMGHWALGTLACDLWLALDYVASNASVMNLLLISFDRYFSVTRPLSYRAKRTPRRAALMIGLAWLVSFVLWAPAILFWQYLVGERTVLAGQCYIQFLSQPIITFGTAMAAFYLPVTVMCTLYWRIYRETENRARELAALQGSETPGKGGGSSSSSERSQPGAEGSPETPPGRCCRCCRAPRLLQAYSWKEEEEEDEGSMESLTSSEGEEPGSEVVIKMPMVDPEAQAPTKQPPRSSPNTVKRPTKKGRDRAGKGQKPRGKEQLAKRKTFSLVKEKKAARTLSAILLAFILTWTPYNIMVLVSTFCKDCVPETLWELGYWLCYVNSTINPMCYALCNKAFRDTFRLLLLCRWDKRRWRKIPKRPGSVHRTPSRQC

Compound	Potency [1]	Potency [2]	Potency [3]	Potency [4]	Potency [5]	Potency [6]	Potency [7]	Potency [8]	Potency [9]	Potency [10]	Potency [11]	Potency [12]	Potency [13]	Potency [14]	Potency [15]	Potency [16]	Potency [17]	Potency [18]	Potency [19]	Potency [20]
CC1COC2(c3ccccc3Cl)c3cc(Cl)ccc3NC(=O)CN12 (stereo not drawn)	inactive	inactive	inactive	inactive	inactive	inactive	inactive	inactive	inactive	inactive	inactive	inactive	inactive	inactive	inactive	inactive	inactive	inactive	–	–
O=[N+]([O-])c1ccc(CBr)cc1	inactive	inactive	inactive	inactive	inactive	inactive	inactive	inactive	–	inactive	inactive	inactive	inactive	inactive	inactive	inactive	inactive	inactive	inactive	inactive
Nc1ccccc1C(=O)OCCc1ccccc1	inactive	488 nM (active) and inactive	inactive	inactive	inactive	inactive	inactive	inactive	inactive	inactive	inactive	inactive	inactive	inactive	–	–	inactive	inactive	–	inactive
CC1CN1 (stereo not drawn)	inactive	inactive	inactive	inactive	inactive	inactive	inactive	inactive	inactive	inactive	inactive	inactive	3.75 µM (active)	inactive	inactive	inactive	inactive	inactive	–	inactive
CCOC(=O)C(O)(c1ccc(Cl)cc1)c1ccc(Cl)cc1	61.8 µM (active)	inactive	inactive	inactive	inactive	inactive	inactive	inactive	inactive	inactive	33.8 µM (active) and inactive	6.99 µM (active) and inactive	8.48 µM (active)	inactive	–	–	69.3 µM (active) and inactive	inactive	–	inactive
N#CCCCl	inactive	inactive	inactive	inactive	inactive	inactive	inactive	inactive	inactive	inactive	–	inactive	inactive	inactive	–	inactive	inactive	inactive	–	inactive
CCN(CC)C(=O)C(C)Oc1cccc2ccccc12 (stereo not drawn)	inactive	inactive	inactive	inactive	inactive	inactive	inactive	inactive	inactive	–	–	inactive	inactive	inactive	inactive	inactive	inactive	inactive	–	inactive
O=c1[nH]c2ccccc2n1C1CCN(CCCC(c2ccc(F)cc2)c2ccc(F)cc2)CC1	27.3 µM (active) and 13.3 µM (active)	inactive	inactive	inactive	inactive	inactive	inactive	28.9 µM (active) and inactive	40.8 µM (active) and inactive	–	–	inactive	inactive	inactive	–	–	33.5 µM (active)	–	–	inactive
Cl/C=C/Cl	inactive	inactive	inactive	inactive	inactive	inactive	inactive	inactive	inactive	inactive	inactive	inactive	inactive	inactive	–	inactive	inactive	inactive	–	inactive
CN=C=O	inactive	inactive	inactive	inactive	inactive	inactive	inactive	inactive	inactive	inactive	inactive	inactive	–	inactive	inactive	inactive	inactive	inactive	–	inactive
CC(Cl)Cl	inactive	5.84 µM (active)	inactive	inactive	inactive	inactive	inactive	inactive	inactive	inactive	inactive	inactive	inactive	inactive	inactive	inactive	–	inactive	–	inactive
N#Cc1ccccc1N	inactive	inactive	inactive	inactive	inactive	inactive	inactive	inactive	inactive	inactive	inactive	inactive	inactive	–	inactive	inactive	inactive	inactive	–	inactive
CCC(C)c1cc([N+](=O)[O-])cc([N+](=O)[O-])c1O (stereo not drawn)	inactive and 17.2 µM (active)	inactive	inactive	inactive	inactive	inactive	inactive	inactive	inactive	inactive	inactive	–	inactive	inactive	inactive	–	inactive	–	–	inactive
Cc1ccc([N+](=O)[O-])cc1	inactive	inactive	inactive	inactive	inactive	inactive	inactive	inactive	inactive	inactive	inactive	–	inactive	inactive	inactive	inactive	inactive	inactive	–	inactive
C=CC1CC=CCC1 (stereo not drawn)	inactive	inactive	inactive	inactive	inactive	inactive	inactive	inactive	inactive	inactive	inactive	inactive	inactive	inactive	inactive	inactive	inactive	inactive	–	inactive
